# Screens deposited in PubChem by National Center for Advancing Translational Sciences (NCATS).
# HT1080 IDH1KD tx: qHTS for induction of synthetic lethality in tumor cells producing 2HG: qHTS for the HT-1080-IDH1KD cell line; Potency, µM (doses to about 46.1 µM), for the others: at the highest dose activity, negative = toxicity, hits mostly cytotoxic; HT-1080 IDH1 knockdown viability, ATP luminescence, 48 h; AID 686971, 2013; actives 2% (n = 360,000);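 also: 0% = DMSO wells and -100% = cell-free medium wells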
#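 HT-1080-IDH1KD cells (IDH1 knocked down), 750/well in RPMI with 5% FBS, treated with compound 48 h at 37 degrees C. Viability by CellTiter-Glo luminescence, normalised to DMSO and no-cell wells; concentration-response curves classed.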
# KB-V1 cytotox: qHTS assay for MDR1-selective chemotherapeutics: Primary screen using the drug-selected MDR subline cells KB-V1 | KB-V1 MDR cells viability, CellTiter-Glo, 72 h | Potency, µM (doses to about 46.1 µM), usual class: cytotoxic | actives 3.4% (n = 400,000) | AID 1347076, 2019; also: nearly all actives have a fitted effect of over 60% in size
#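 Potencies derive from concentration-effect curves fitted to normalized luminescence (CellTiter-Glo) of KB-V1 cells treated for 72 h at 37 degrees C in phenol-red-free DMEM containing 10% FBS.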
# TDP1 cell CPT: qHTS for Inhibitors of human tyrosyl-DNA phosphodiesterase 1 (TDP1): qHTS in cells in presence of CPT. chicken DT40 Tdp1-/-;hTDP1 cells + 20 nM CPT, ATP luminescence, 48 h. Potency, µM (series often up to 46.2 µM), for inactives: at the highest dose activity change, negative = growth inhibition, usual class: inhibitors. actives 12% (n = 420,000). AID 686979, 2013; also: nearly all actives have a fitted effect of over 55% in size
#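 Chicken DT40 Tdp1-/- cells complemented with human TDP1, 400 cells/well, exposed to compounds plus 20 nM camptothecin for at least 48 h at 37 C; viability read as ATP content by CellTiter-Glo luminescence.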
# HT1080-NT tox: qHTS for induction of synthetic lethality in tumor cells producing 2HG: qHTS for the HT-1080-NT fibrosarcoma cell line. Potency, µM (titrated, usually from 46.1 µM), inactives show top-dose activity, negative = less viability, hits mostly cytotoxic. HT-1080-NT fibrosarcoma viability, CellTiter-Glo ATP luminescence, 48 h. actives 1.6% (n = 360,000). AID 686970, 2013;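 also: NT is the 2HG producing partner of a matched IDH1 knockdown line; 0% = DMSO-treated cells and -100% = media-only wells without cells; nearly all actives have a fitted effect of over 55% in size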
#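 Viability by CellTiter-Glo luminescence after 48 h compound exposure at 37C of HT-1080-NT cells (750/well, RPMI, 5% FBS). % activity scaled between DMSO wells and medium-only wells, then curve-fitted and categorized by curve class.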
# DT40 TDP1 no CPT: qHTS for Inhibitors of human tyrosyl-DNA phosphodiesterase 1 (TDP1): qHTS in cells in absence of CPT; DT40 Tdp1-/- hTDP1 cells, no CPT, ATP luminescence, 48 h; Potency, µM (highest dose often 46.2 µM), for the others: at the highest dose activity change, negative = growth inhibition, usual class: inhibitors; actives 15% (n = 420,000); AID 686978, 2013; also: nearly all actives have a fitted effect of over 55% in size
#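 A cellular qHTS used chicken DT40 cells lacking endogenous Tdp1 but carrying stably transfected human TDP1. Compounds were applied without camptothecin, and cell growth kinetics were judged by ATP-dependent luminescence after ≥48 hr.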
# KB-3-1 tox: qHTS assay for MDR1-selective chemotherapeutics: Primary screen using the parental adenocarcinoma cell KB-3-1; actives 1.4% (n = 400,000); KB-3-1 viability, CellTiter-Glo ATP luminescence, 72 h; Potency, µM (titrated, usually from 46.1 µM), most hits filed as cytotoxic; also: nearly all actives have a fitted effect of over 60% in size
#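 Parental KB-3-1 adenocarcinoma cells in phenol-red-free DMEM with 10% FBS were pin-treated with compounds at several concentrations, incubated 72 h at 37 °C, and viability read by CellTiter-Glo luminescence; concentration-effect curves were fitted after normalization.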
# * = called active by the depositor; i = inactive; u = inconclusive; x = no result given; [ ] = another dose, or the depositor's remark. Sampled rows, rich in hits. Any-hit rate of the full collection: about 19%. Calls follow the shape of the dose curve; as a rule, active = well fitted curve in the direction sought with a large enough effect; inconclusive = small, poorly fitted or top-dose-only effect, or another doubt; inactive = no such curve, though single readings can be large; an effect the other way counts as inactive or inconclusive. Unless noted, % is scaled to controls: 0 for no effect and ±100 for the full control effect; potency is read from the fitted curve at half-maximal effect.
SMILES,HT1080 IDH1KD tx,KB-V1 cytotox,TDP1 cell CPT,HT1080-NT tox,DT40 TDP1 no CPT,KB-3-1 tox
CCCCN1CC(=O)N2[C@H]3c4cc(C)ccc4OC[C@@H]3[C@H](c3ccccc3)[C@]2(C)C1=O,9.2%,u,u,3.2%,u,i
COc1ccc(N2C(=O)NC(=O)/C(=C\c3ccc([N+](=O)[O-])s3)C2=O)cc1,-26.6%,i,13µM*,-29.6%,u,i
CCOc1ccc(N2C(=O)NC(=O)/C(=C\c3cc(OC)c(OC)cc3[N+](=O)[O-])C2=O)cc1,-21.3%,i,u,u,u,i
Cc1cc(-n2c(/C=C/c3cccs3)nc3ccccc3c2=O)ccc1Br,x,i,14.6µM*,x,23.1µM*,i
Cc1ccc2c(c1)[C@]13CCCC[C@@H]1[C@H](C2)N(C)CC3,x,x,-4.0%,x,-19.9%,x
CCNC(=O)C1CCCN(Cc2ccc3ccccc3c2Br)CC1 (stereo unspecified),0.9%,i,u,-25.9%,u,i
CCCCCn1c(=O)c(C(=O)NCCc2ccccc2)c(O)c2ccccc21,2.5%,u,u,4.9%,u,u
COC(=O)C(C)Oc1cc(C)cc2oc(=O)c3c(c12)CCC3 (stereo unspecified),-21.7%,u,-14.1%,-7.4%,-6.0%,u
COc1cc(C)c(CN2CC=C(c3ccc(F)cc3)CC2)cc1C,-11.2%,u,-9.6%,u,u,i
Cc1cc(OCC(=O)NCC(O)c2ccccc2)c2c3c(c(=O)oc2c1)CCCC3 (stereo unspecified),-11.3%,i,u,-6.4%,18.4µM*,i
Cc1ccc(O)c(C(=O)c2cc(C(=O)NCc3ccccc3)c(=O)n(Cc3ccccc3)c2)c1,-10.0%,i,7.31µM*,-9.6%,11.6µM*,i
CCOc1ccc(N2CC(c3nc4ccccc4n3CCC3CCCCC3)CC2=O)cc1 (stereo unspecified),x,i,7.31µM*,x,5.17µM*,i
CC(=O)c1c(C)n(Cc2ccccc2)c2ccc(O)cc12,-2.4%,i,16.4µM*,-12.7%,18.4µM*,u
COc1ccc(CN(CCc2c[nH]c3ccccc23)Cc2ccc(OC)cc2)cc1,u,u,16.4µM*,u,14.6µM*,i
CCCCn1c(=O)c(C(=O)Nc2cnccn2)c(O)c2ccccc21,-28.4%,u,2.91µM*,-18.7%,5.17µM*,7.31µM*
Cc1cc(OC(C)C(=O)NCC(O)c2ccccc2)c2c3c(c(=O)oc2c1)CCCC3 (stereo unspecified),-3.5%,i,u,-6.6%,u,i
CC(C)C[C@H](NC(=O)[C@H](Cc1ccccc1)NC(=O)CNC(=O)[C@H](C)NC(=O)[C@@H](N)Cc1ccc(O)cc1)C(=O)O,x,x,2.4%[4.12 µM],x,-11.5%[4.12 µM],x
CC(C)(C)OC(=O)N1CCCC(C(=O)Nc2cccc(C(=O)NCCc3ccccc3)c2)C1 (stereo unspecified),-0.2%,i,14.6µM*,-6.3%,20.6µM*,i
COc1ccc(C(c2nnnn2-c2ccc3c(c2)OCCO3)N2CCC(n3c(=O)[nH]c4ccccc43)CC2)cc1 (stereo unspecified),14.6µM*,u,u,18.4µM*,16.4µM*,u
COC(=O)C1=C(c2ccccc2)C[C@@H]2CC[C@H]1N2C(=O)N1CCCC1,5.7%,i,u,8.6%,16.4µM*,i
Cc1ccc(C)c(-c2nnc(NC(=O)C3=COCCO3)o2)c1,-18.3%,i,-12.9%,-18.9%,u,i
